“And” between values parts separate entries of the source, which are not always exact repeats. Equal values may be shown once. Hit rate of the full screen: of about 260,000 compounds, about 1,500 (0.58%) were called active. Not shown: some 5% with an inconclusive outcome.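 Rule for the calls: active = inhibition above a set limit at one or more doses, reproduced on every date tested; inconclusive = results disagree between test dates, or hit never tested in dose response; inactive = the rest.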 The list is a sample of the results. Entries with a potency or affinity are not part of this list.
molecular target: Virion infectivity factor (Human immunodeficiency virus type 1 group M subtype B (isolate BH10)) + Virion infectivity factor (Human immunodeficiency virus type 1 group M subtype B (isolate BRU/LAI)) + Virion infectivity factor (Human immunodeficiency virus type 1 group M subtype B (isolate PCV12)) + Virion infectivity factor (Human immunodeficiency virus type 1 group M subtype B (isolate HXB2)) + DNA dC->dU-editing enzyme APOBEC-3G (Homo sapiens) (UniProt P69720+P69721+P69722+P69723+Q9HC16); test: HIV-1 Vif–A3G interaction blockers – biochemical, TR-FRET, GST-Vif 1-94, biotin-A3G peptide, dose response retest, primary screen (AID 1117319); conditions: TR-FRET GST-Vif / biotin-A3G peptide binding; active compounds read high;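 note: Vif residues 1-94 fused to GST binding biotinylated APOBEC3G peptide 110-148; 0% = full assay without inhibitor and 100% = GST in place of GST-Vif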

inhibition, inactive:
COc1cccc(NC(=O)CC(C)=O)c1 3.45%
CCNc1nc(NC(C)(C)C)nc(SCC(N)=O)n1 -9.57%
O=C(CN(Cc1cccs1)C(=O)CSc1nnc(COc2ccccc2)o1)NC1CCCCC1 3.54%
COc1ccc(C)cc1NC(=S)N1CCN(c2ncccn2)CC1 6.81%
CC1CCN(S(=O)(=O)c2ccc(C(C)C)cc2)CC1 -4.55%
Cc1cn([C@H]2C[C@H](O)[C@@H](CCC(=O)NCc3ccco3)O2)c(=O)[nH]c1=O 3.31%
Cc1cc(NC(=O)c2cc(-c3ccc(O)cc3)on2)no1 -3.11%
C=CCSc1nc2sc(C)c(C)c2c(=O)n1CC=C -3.91%
COc1cc(C2N(c3ccccn3)C(=O)C3CCCN32)cc(OC)c1OC (stereo not given) -8.96%
COc1ccc(N2C(=O)C3CCCN3C2c2cccs2)cc1 (stereo not given) -1.1%
O=C1C2CCCN2C(c2cccs2)N1c1ccc(Cl)cc1 (stereo not given) -1.78%
O=C1C2CCCN2C(c2ccccc2)N1c1ccc(Cl)cc1 (stereo not given) 15.8%
O=C(CNC(=O)c1ccc(Br)o1)Nc1cccc(S(=O)(=O)N2CCOCC2)c1 1.25%
CC1CCCCC1NC(=O)c1c(O)nc2ccccn2c1=O (stereo not given) -12.1%
COc1ccc(C(=O)Nc2ccc3c(c2)OCCO3)c(OC)c1 1.98%
Cc1ccc(C(=O)n2ncn(C)c2=S)cc1 -5.15%
COC(=O)CN1C(=O)COc2ccc(S(=O)(=O)N3CCCCC3)cc21 -2.76%
Nc1cccc2nc3ccccc3cc12 11.9%
Cc1cc(N)c2ccccc2n1 3.24%
O=C(CN1CCC(C(=O)c2ccc3c(c2)OCCO3)CC1)Nc1ccccc1F 2.56%
COc1cccc(C2NC(=O)c3ccccc3O2)c1OC (stereo not given) -1.95%
Cc1cc(-c2nnc(CCC(=O)N(CC3CC3)CC3CCCO3)o2)no1 (stereo not given) 0.72%
Cc1ccc(-c2cc(C(=O)Nc3c(C)n(C)n(-c4ccccc4)c3=O)[nH]n2)c(O)c1 23.2%
CC(=O)N1CCN(c2ccc(NCc3cccc4ccccc34)cc2)CC1 28.3%
CC(=O)Nc1ccc(N2CCN(C(C)=O)CC2)cc1 24.9%
O=C(c1ccccc1)N1CCN(c2ccc(NCc3ccc4c(c3)OCO4)cc2)CC1 21.7%
CC(=O)N1CCN(c2ccc(NC(=O)c3ccc4c(c3)OCO4)cc2)CC1 18.3%
Nc1c(C(=O)CSc2nccn2-c2ccc(Cl)cc2)c(=O)[nH]c(=O)n1C1CC1 -3.47%
CC1CCN(CCCCOc2cccc(Br)c2)CC1 -0.02%
COc1cccc(NC(=O)N(C)C[C@H]2OCc3cnnn3CCCC(=O)N([C@H](C)CO)C[C@@H]2C)c1 -12.7%
COc1ccc(Oc2cccc(Cl)c2CNC(=O)CSCC(=O)O)cc1 7.24%
COc1ccc(NC(=O)Cc2c[nH]c3ccccc23)cc1S(=O)(=O)N1CCOCC1 -3.49%
Cc1c(NC(=O)C(C)N2C(=O)C3C4C=CC(C4)C3C2=O)c(=O)n(-c2ccccc2)n1C (stereo not given) -0.22%
COc1ccc(C(=O)Cn2nnc(-c3ccccc3NC(=O)C3CCCCC3)n2)cc1 -3.13%
Cc1ccc(OCCCN2C(=O)C(=O)c3cc(C)ccc32)cc1 -4.93%
Cn1nnnc1SCCNS(=O)(=O)c1ccccc1 2.62%
Cc1cccc(Nc2cnn(C34CC5CC(CC(CC(=O)O)(C5)C3)C4)c(=O)c2Cl)c1 5.69%
Cc1ccc(Nc2cnn(C34CC5CC(CC(CC(=O)O)(C5)C3)C4)c(=O)c2Cl)cc1 -0.2%
O=c1[nH]nc(Cc2ccc3ccccc3n2)c2ccccc12 -4.55%
COC(=O)N1CCN(c2ccc(C(C)=O)cc2)CC1 5.12%
Cc1ccc(NC(=O)C2CCCN(S(=O)(=O)c3cnc[nH]3)C2)c(Br)c1 (stereo not given) 1.69%
COc1ccc(C(=O)Nc2nc(CC(=O)NCCc3cccc(OC)c3)cs2)cc1 0.4%
COc1cc(O)cc(/C=C/c2ccccc2)c1 6.25%
COc1cc(/C=C/c2ccc(O)cc2)cc(OC)c1 0.21%
CNS(=O)(=O)c1cccc(C(=O)OCC(=O)NC(C)CCc2ccccc2)c1 (stereo not given) 1.38%
COC(=O)c1ccc(-n2nnnc2SC)cc1 6.93%
CCOc1ccc(NC(=O)N[C@@H](Cc2ccccc2)C(=O)O)cc1 3.58%
CC(=O)Nc1ccc(NC(=O)CC2Nc3cccc4cccc(c34)NC2=O)cc1 (stereo not given) 18%
O=C(CC1Nc2cccc3cccc(c23)NC1=O)Nc1ccc(F)cc1 (stereo not given) 19.5%
Cc1ccc(C)c(CSc2nnc(C)c(=O)[nH]2)c1 -5.37%
Cc1nn(CC#N)c(=O)n1-c1ccc(F)cc1 0.42%
O=C(CCS(=O)(=O)c1ccc(Cl)cc1)N1CCN(c2ccc(F)cc2)CC1 -4.61%
O=C(CCS(=O)(=O)c1ccc(Br)cc1)N1CCN(c2ccc(Cl)cc2)CC1 5.94%
COc1ccc(CCN2CCCn3c2nc2c3c(=O)n(CC(N)=O)c(=O)n2C)cc1OC -0.32%
NS(=O)(=O)c1ccc(Cl)cc1[N+](=O)[O-] -11.6%
COc1ccc(N(CN2C(=O)C3CC=CCC3C2=O)C(=O)c2ccco2)cc1 (stereo not given) 18.2%
O=C1CCC(=O)N1CN(C(=O)c1ccco1)c1ccc(Cl)c(Cl)c1 3.26% and 3.71%
CCc1nn2c(=O)cc(COc3ccc(/C=C4\C(=N)N5N=C(C)SC5=NC4=O)cc3)nc2s1 -5.78%
Oc1c(CN2CCOCC2)ccc(CN2CCOCC2)c1O 30.9%
Oc1c(CN2CCOCC2)cc(CN2CCOCC2)c(O)c1CN1CCOCC1 4.15%

Source: PubChem BioAssay AID1117319 (Southern Research Institute, 2015)
